From PubChem BioAssay AID624330 (Southern Research Specialized Biocontainment Screening …, 2012) come the findings set out here.

About 2,100 (0.62%) of roughly 340,000 compounds were called active.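 How the source made its calls: active means first-screen hits whose inhibition reached a set limit at any dose in the follow-up dose series; inconclusive means inhibition above the set first-screen limit but never retested; inactive means the rest.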 Only a sample is shown. Entries with a potency or affinity are not part of this list.

The test deals with Rac GTPase-activating protein 1 (Homo sapiens) (UniProt Q9H0H5). Briefly: blockers of MgcRacGAP-driven Rac1 GTP hydrolysis – biochemical, ADP Hunter fluorescence, primary and confirmatory, confirmation (AID 624330).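 Further: fluorescence reports GDP produced by GAP-driven GTP hydrolysis.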 The following applies: MgcRacGAP-stimulated Rac1 GTP hydrolysis, at 30 µM, stronger effect = higher value, GST-tagged Rac1 F28L mutant substrate.
Chain of Rac GTPase-activating protein 1 (Homo sapiens) (Q9H0H5 whole entry, looked up): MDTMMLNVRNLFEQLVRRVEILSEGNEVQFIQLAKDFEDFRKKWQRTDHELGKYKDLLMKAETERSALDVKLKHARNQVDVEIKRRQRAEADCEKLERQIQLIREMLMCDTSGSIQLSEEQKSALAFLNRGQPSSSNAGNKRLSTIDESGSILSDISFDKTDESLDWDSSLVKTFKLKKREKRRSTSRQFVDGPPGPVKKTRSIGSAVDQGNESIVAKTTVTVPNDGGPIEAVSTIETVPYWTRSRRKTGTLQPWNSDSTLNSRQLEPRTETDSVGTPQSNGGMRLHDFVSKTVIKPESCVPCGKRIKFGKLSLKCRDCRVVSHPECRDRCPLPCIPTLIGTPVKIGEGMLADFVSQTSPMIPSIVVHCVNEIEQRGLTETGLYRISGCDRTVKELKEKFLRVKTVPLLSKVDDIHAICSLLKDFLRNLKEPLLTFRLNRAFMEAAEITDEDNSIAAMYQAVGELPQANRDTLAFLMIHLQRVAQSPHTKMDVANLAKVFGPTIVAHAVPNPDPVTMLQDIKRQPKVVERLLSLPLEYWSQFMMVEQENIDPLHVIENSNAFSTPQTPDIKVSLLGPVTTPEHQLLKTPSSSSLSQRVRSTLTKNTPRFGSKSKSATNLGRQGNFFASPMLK
Regarding `COCCC(=O)N1CCCC(CCC(=O)NCc2ccc(F)c(F)c2)C1` (configuration not stated), the inhibition is 4.17% (inactive).
Turning to `COc1ccc2nc3cc([N+](=O)[O-])ccc3c(NNc3ccc([N+](=O)[O-])cc3)c2c1`, the inhibition is 1.37% (inactive).
As for `COc1cc2c(cc1OC)-c1cc(NC3CC3)nc(=O)n1CC2`, the inhibition is 3.36% (inactive).
Regarding `Cc1ccc(NC(=O)c2csc(-c3ccccc3)c2C)cc1`, the inhibition is 9.66% (inactive).
The figure for `CCOC(=O)c1c(C)[nH]c(C(=O)N2CCN(CC)CC2)c1C` is 2.01% (inactive); for `CCOC(=O)c1c(C)[nH]c(C(=O)CN2CCOCC2)c1C` it is 2.51% (inactive).
On to `COC(=O)c1cc(OC)c(OC)cc1NC(=O)c1cc(OC)cc(OC)c1`, for which the inhibition was -0.7% (inactive).
With `CCOc1ccccc1N1CCN(Cc2ccco2)CC1`, the inhibition is 14.9% (inactive).
On to `CCOc1ccccc1N1CCN(C(=O)CC(C)(C)C)CC1`, for which the inhibition is -0.74% (inactive).
As for `CCC(=O)c1cn(CC(=O)Nc2cc(C)ccc2C)c2ccccc12`, the inhibition is 13.6% (inactive).
Take `O=C(CNC(=O)c1ccc(Br)o1)NNC(=O)c1ccccc1O`: the inhibition was 6.63% (inactive).
On to `CCOc1cc(C(=O)Nc2ccc(N3CCOCC3)cc2)cc(Br)c1OC`, for which the inhibition is 2.59% (inactive).
Regarding `COc1cc(CC(=O)Nc2ccc(N3CCOCC3)cc2)cc(OC)c1OC`, the inhibition was 4.24% (inactive).
Regarding `CCOc1cc(CNc2ccccc2)cc(Br)c1OCC(=O)NC(C)(C)C`, the inhibition was 6.03% (inactive).
Turning to `CCOc1cc(CNc2ccc3c(c2)OCCO3)cc(Br)c1OC`, the inhibition is 23.8% (inactive).
For `CCOc1cc(CNc2ccc3c(c2)OCCO3)cc(Br)c1OCC`, the inhibition was 30% (inactive).
As to `CCOc1c(Cl)cc(CNc2ccc(N3CCCC3)cc2)cc1OC`, the inhibition is 36.9% (inactive).
As for `COc1cc(CNc2ccc(N3CCCC3)cc2)cc(Cl)c1OC`, the inhibition was 1.89% (inactive).
For the compound `CCOc1cc(CNc2ccc(Br)cc2)cc(Br)c1OCC(=O)NC(C)(C)C`, the inhibition is -3.09% (inactive).
Next, `COCCNC(=O)/C(C#N)=C/c1ccc(O)cc1`: 15.1% (inactive).
Regarding `CC(C)CCc1noc(CN2CCC(C(=O)N3CCOCC3)CC2)n1`, the inhibition is 7.77% (inactive).
For the compound `Cc1cccc(C2NS(=O)(=O)N=C2N)c1` (configuration not stated), the inhibition was 4.81% (inactive).
For `NC(=O)c1c(NC(=O)C2c3ccccc3Oc3ccccc32)sc2c1CCCCC2`, the inhibition is 10.9% (inactive).
As to `Oc1c(C=C2N=c3ccccc3=N2)sc(=S)n1-c1ccc2ccccc2c1`, the inhibition is 9.34% (inactive).
Consider `O=C(CN(c1ccccc1)S(=O)(=O)c1ccccc1)Nc1ccc(F)cc1`, for which the inhibition is -5.62% (inactive).
`Cc1ccc(NC(=O)c2ccccc2F)cc1S(=O)(=O)N1CCCCCC1`: the inhibition was -2.21% (inactive).
As to `CCn1c(CSc2nc3ccccc3s2)nnc1SCC(=O)c1ccc(O)cc1O`, the inhibition was 6.52% (inactive).
In the case of `CCn1c(CSc2nc3ccccc3s2)nnc1SCC(=O)c1ccc(Cl)cc1`, the inhibition is -0.25% (inactive).
For `COc1ccccc1N(CC(=O)NCC1CCCO1)C(=O)CCC(=O)Nc1cc(C)on1` (configuration not stated), the inhibition is 2.95% (inactive).
For `COc1ccc(-c2noc(CN(C)Cc3ccccc3)n2)cc1`, the inhibition is 15.4% (inactive).
For `O=C(CCSCc1ccccc1Cl)NC1CCCCC1`, the inhibition is 5.37% (inactive).
Regarding `O=Nc1c(O)ccc2cc(S(=O)(=O)O)ccc12`, the inhibition is 13.3% (inactive).
For the compound `Nc1ccc2c(O)cc(S(=O)(=O)O)cc2c1`, the inhibition was 19.4% (inactive).
With `O=C(O)c1cc2cc(S(=O)(=O)O)ccc2cc1O`, the inhibition was 6.33% (inactive).
The figure for `Nc1cc(S(=O)(=O)O)cc2ccc(S(=O)(=O)O)cc12` is 6.2% (inactive).
The figure for `COc1ccccc1Nc1ccc(N)cc1` is 10.5% (inactive).
The figure for `O=P(c1ccccc1)(c1ccccc1)c1cc(S(=O)(=O)O)ccc1O` is 5.95% (inactive); for `Nc1cccc2cc(S(=O)(=O)O)ccc12` it is 20.9% (inactive).
On to `COc1ccccc1Nc1ccc(NS(=O)(=O)c2ccc(C(C)=O)cc2)cc1`, for which the inhibition was 23.2% (inactive).
The figure for `CCc1ccccc1NC(=O)c1ccc(NCCc2ccccc2)c([N+](=O)[O-])c1` is 10.6% (inactive).
For `C/C(=N\NC(=O)c1cccs1)C(C)(C)C`, the inhibition was -0.86% (inactive).
Regarding `O=C(Nc1cccc(F)c1)Nc1ccnn1C1CCN(C(=O)c2ccccn2)CC1`, the inhibition is 4.39% (inactive).
Next, `CC1CCCCC1NC(=O)c1ccco1` (configuration not stated): 0.81% (inactive); `COc1cccc(Oc2ccc3nnc(C(F)(F)F)n3n2)c1`: -1.34% (inactive); `C[C@@H](O)CNC(=O)c1[nH]cnc1C(=O)Nc1cccc(Cl)c1`: 16.2% (inactive).
Take `Nc1ccccc1-c1n[nH]c(=S)s1`: the inhibition is 25.6% (inactive).
Take `CCN(c1ccc(OC)cc1)S(=O)(=O)c1nnc(NC(=O)C(C)C)s1`: the inhibition was 3.54% (inactive).
For the compound `O=C(O)c1ccccc1C(=O)c1ccc(-c2ccccc2)cc1`, the inhibition was 8.16% (inactive).
Take `CCN1CCN(c2ccc(S(=O)(=O)N3CCOCC3)cc2NC(=O)c2ccccc2SC)CC1`: the inhibition is 3.45% (inactive).
The figure for `CCC(=O)Nc1cc(-c2nn(C)c(=O)c3ccccc23)ccc1OC` is 5.48% (inactive); for `O=C(COc1ncnc2cc([N+](=O)[O-])ccc12)NCCc1ccc(Cl)cc1` it is -7.58% (inactive); for `Cc1ccc(NC(=O)c2cc(NC(=O)c3ccco3)ccc2N2CCOCC2)cc1Cl` it is -19.1% (inactive).
For `O=S(=O)(c1ccccc1)c1cc(O)ccc1O`, the inhibition was 6.16% (inactive).
For the compound `Cc1ccc(S(=O)(=O)Nc2ccc(O)c(S(=O)(=O)c3ccc(C)cc3)c2)cc1`, the inhibition is 6.97% (inactive).
The figure for `O=S(=O)(O)c1cccc2cccc(Nc3ccccc3)c12` is 13.4% (inactive); for `Cc1cc(=O)oc2cc(Nc3ccccc3)ccc12` it is 6.98% (inactive).
Regarding `CC(=O)Nc1ccc2c(O)cc(S(=O)(=O)O)cc2c1`, the inhibition was 6.64% (inactive).
`Nc1ccc(C(=O)Nc2ccc3c(O)cc(S(=O)(=O)O)cc3c2)cc1`: the inhibition was 14.1% (inactive).
As to `CCCN(CCC)C(=O)C1CCCN(S(=O)(=O)c2ccc3c(c2)oc(=O)n3C)C1` (configuration not stated), the inhibition is 7.01% (inactive).
Next, `O=C(COC(=O)Cc1ccc(Br)cc1)NC1CC1`: 4.98% (inactive); `O=C(COc1ccc(Cl)cc1)N(Cc1ccccc1)c1nc(-c2ccccc2)cs1`: 9.03% (inactive); `O=c1n(-c2ccccc2)c(=O)n2n1CCCC2`: -0.32% (inactive).
Next, `CCCCN(CC)CCCNC(=O)CC1Oc2ccccc2NC1=O` (configuration not stated): 0.11% (inactive).
Next, `CCOc1ccccc1C(C(=O)NC1CCCC1)N(Cc1ccco1)C(=O)CNC(=O)c1ccco1` (configuration not stated): 5.39% (inactive); `O=C(CN1c2ccccc2Sc2ccccc21)NNC(=S)Nc1ccc(Cl)cc1`: 15.4% (inactive).
In the case of `CCOC(=O)C(CO)(NC(C)=O)C(=O)OCC`, the inhibition was 3.77% (inactive).
For the compound `COc1ccccc1OCc1cc(C(=O)N2CC3C[C@@H]4CC2C[C@H](C3)C4)no1`, the inhibition is 3.59% (inactive).
For `CCC(C(=O)Nc1cccc(C(F)(F)F)c1)c1ccccc1` (configuration not stated), the inhibition was 17.9% (inactive).
For the compound `CN(C)CCNC(C(=O)Nc1cc(Cl)cc(Cl)c1)c1ccccc1` (configuration not stated), the inhibition is 5.37% (inactive).
For the compound `CCOc1ccccc1NC(=O)C(NCCc1ccc(OC)cc1)c1ccccc1` (configuration not stated), the inhibition is -0.19% (inactive).
`CCOc1ccccc1NC(=O)C(NCC1CCCCC1)c1ccccc1` (configuration not stated): the inhibition was 4.44% (inactive).
On to `CCOc1ccccc1NC(=O)C(OC(=O)C1CC1)c1ccccc1` (configuration not stated), for which the inhibition is -2.99% (inactive).
Next, `CCOc1ccccc1NC(=O)C(OC(=O)c1ccccc1)c1ccccc1` (configuration not stated): 12.2% (inactive); `CC(NC(=O)c1ccco1)C(=O)N1CCCCC1` (configuration not stated): 3.98% (inactive).
The figure for `O=C(COC(=O)c1cccnc1Cl)NC1CCCCC1` is 4.82% (inactive); for `CC(C)Cc1cc(C(=O)N2CCN(c3ccc(F)cc3)CC2)no1` it is 0.62% (inactive).
Next, `COc1cccc(C(=O)NC(=S)Nc2ccccc2N2CCOCC2)c1`: 6.71% (inactive); `COc1ccc(C)cc1S(=O)(=O)N1CCC(C(=O)NCCc2ccccc2)CC1`: 14.5% (inactive); `COC(=O)c1ccc(Cl)c(NC(=O)CSc2nnc(-c3ccncc3)o2)c1`: 4.07% (inactive).
For `OC1CCN(Cc2cn(Cc3ccccc3)nc2-c2cc3ccccc3o2)CC1`, the inhibition is 5.47% (inactive).
In the case of `O=C(Nc1ccc(Cl)cc1)Nc1nnc(CSCc2ccccc2Cl)s1`, the inhibition is 12.1% (inactive).
As to `CN(C(=O)COc1ccccc1)c1ccc([N+](=O)[O-])cc1`, the inhibition was 7.5% (inactive).
As to `Cc1ccccc1OCCNC(=O)c1ccco1`, the inhibition was 3.61% (inactive).
For the compound `Cc1ccc(C(=O)NCC(C)NC(=O)c2ccc(C)c(C)c2)cc1C` (configuration not stated), the inhibition was 4.02% (inactive).
On to `CCOc1ccc(N2CC(C(=O)NCc3ccco3)CC2=O)cc1` (configuration not stated), for which the inhibition was -1.21% (inactive).
Turning to `Cc1onc(-c2ccccc2)c1C(=O)NC(=S)NNC(=O)c1ccncc1`, the inhibition was 0.31% (inactive).
With `CCCN(C(=O)Cc1csc(-c2ccccc2)n1)C1CCS(=O)(=O)C1` (configuration not stated), the inhibition was 4.87% (inactive).
In the case of `CCOC(=O)c1c(NC(=O)CSc2cccc[n+]2[O-])sc(C(=O)Nc2ccccc2)c1C`, the inhibition is 7.58% (inactive).
As to `CCOC(=O)c1c(NC(=O)CN2CCN(C)CC2)sc(C(=O)Nc2ccccc2)c1C`, the inhibition is 8.53% (inactive).
Next, `CCOc1ccc(S(=O)(=O)Nc2ccccc2C(=O)Nc2ccccc2N2CCOCC2)cc1`: 1.24% (inactive); `Cc1ccc(OC(=O)c2cccc(S(=O)(=O)N3CCN(C)CC3)c2)c(Br)c1`: 10% (inactive); `COc1ccc(N2C(S)=C(C#N)C(=O)NC2c2ccc(OC)c(OC)c2)cc1` (configuration not stated): 29% (inactive).
Next, `CCOc1ccc(C2NC(=O)C(C#N)=C(S)N2c2ccc(C)cc2)cc1OC` (configuration not stated): 51% (inactive); `Cc1cc(C)c2[nH]c(=O)c(CN(CC3CCCO3)C(=S)NCc3ccco3)cc2c1` (configuration not stated): 10.7% (inactive).
`CN(CC(=O)Nc1ccc(S(=O)(=O)N2CCCC2)cc1)Cc1cccc(Cl)c1Cl`: the inhibition was 4.27% (inactive).
Next, `Cc1ccc(CN2CC(C(=O)Nc3nc(C)cs3)CC2=O)cc1` (configuration not stated): -0.43% (inactive); `CCn1c2ccccc2c2cc(NC(=O)CN3CCCC3)ccc21`: 5.72% (inactive).

Broadly, the inhibition is the change of the read-out against control, counted positive when it falls.
